Hits are enriched below; roughly 4.1% of the tested compounds scored in any of these assays.
NLRP3 yeast inh = NALP3 inflammasome inhibitors in reconstituted yeast, primary screen, luminescence, uHTS. Yeast reconstituted NLRP3/ASC/caspase-1, beta-gal luminescence, 24 h. inhibition, % at 10 µM. 330,000 tested, 0.39% active. AID 2825, 2010;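 active = inhibition of 50% or more; inactive = inhibition below 50%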;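 also: plate controls were induced DMSO wells for no effect and uninduced yeast grown without galactose for full effect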
TIM10 inh = growth inhibitors of isogenic TIM10 control yeast, primary screen, counter-screen for tim10-1 yeast inhibitor project, luminescence, uHTS | S. cerevisiae TIM10 strain growth, BacTiter-Glo luminescence, 24 h | inhibition, % at 10 µM | 330,000 tested, 1.4% active | AID 463195, 2010;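 active = inhibition of 40% or more at the single tested concentration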;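 also: wild-type TIM10 isogenic control strain grown at permissive 25 °C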
tim10-1 inh = growth inhibitors of tim10-1 mutant yeast, primary screen, luminescence, uHTS; S. cerevisiae tim10-1 ts strain growth, BacTiter-Glo, 24 h; inhibition, % at 20 µM; 330,000 tested, 2.2% active; AID 463190, 2010;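 active = inhibition of at least 40%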;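 also: mutant grown at 25 °C; 0% = DMSO wells with yeast and 100% = wells holding no yeast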
NALP1 inh = NALP1 inflammasome inhibitors in reconstituted yeast, colorimetric, S. cerevisiae, triplicate retest. S. cerevisiae NALP1/ASC/caspase-1 growth, X-gal OD620, 72 h. inhibition, % at 10 µM. AID 2071, 2009. 280,000 tested, 0.61% active; in the data active = inhibition mostly above about 24%, no sharp cut-off; inactive = mostly below about 32%
tim23-1 inh = growth inhibitors of tim23-1 mutant yeast, primary screen, luminescence, uHTS. S. cerevisiae tim23-1 growth, BacTiter-Glo luminescence, 24 h. inhibition, % at 20 µM. 330,000 tested, 1.3% active. AID 463212, 2010;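 active = growth inhibition of the mutant yeast at or above 50%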;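 also: temperature-sensitive mutant grown at 25 °C; plate controls were DMSO-treated mutant yeast for no effect and medium wells lacking yeast for full effect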
tim10-1 confirm = growth inhibitors of tim10-1 mutant yeast, confirmation, single concentration, luminescence, S. cerevisiae. S. cerevisiae tim10-1 ts strain growth, BacTiter-Glo, 24 h. shares compounds with tim10-1 inh. inhibition, % at 20 µM. 7,400 tested, 56% active;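 active = inhibition of yeast growth at or above a set limit in either of two repeat tests at 20 µM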;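 also: tim10-1 mutant grown at permissive 25 °C to find synthetic lethal compounds; 0% = DMSO yeast wells and 100% = medium wells without yeast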
The depositor's hits bear a star; / = no result given.

SMILES	NLRP3 yeast inh	TIM10 inh	tim10-1 inh	NALP1 inh	tim23-1 inh	tim10-1 confirm
CNC(=O)C(=O)NCCN1CCN(S(=O)(=O)c2ccc3ccccc3c2)CC1	10.0	2.6	14.1	19.0	8.0	/
CCCN(Cc1ccc(C)cc1)C(=O)c1ccc(CNS(=O)(=O)c2ccc(C(C)=O)cc2)cc1	0.3	25.3	9.4	/	1.2	/
S=c1[nH]c2cc(-c3ccccc3)ccc2o1	15.5	31.0	42.9*	-25.9	48.2	28.0
O=C(Oc1ccc(-n2cnnn2)cc1)c1ccccc1	22.4	5.4	15.6	-4.3	7.5	/
COc1cccc(NC(=O)CSc2c3c(nc4ccccc24)CCCC3)c1	2.6	31.2	42.6*	25.0	33.9	25.6
CCOC(=O)C1=C(C)NC(=O)NC1/C(C)=C/c1ccccc1 (stereo not given)	2.6	13.2	5.7	3.8	8.4	/
Cc1cc(C)c(C(=O)/C=C/c2cccs2)c(=O)[nH]1	-1.4	-3.6	13.5	5.0	13.9	/
Oc1ccccc1-n1c(-c2ccccc2)ccc1-c1ccccc1	12.3	22.4	31.3	-0.1	25.1	/
CCn1c(=N)c(S(=O)(=O)c2ccc(C)cc2)cc2c(=O)n3ccccc3nc21	16.5	-20.1	-5.8	-29.3	4.1	/
COC(=O)c1ccccc1NC(=O)C1CCCN(S(=O)(=O)c2ccccc2)C1 (stereo not given)	29.2	8.8	40.2*	-9.3	39.5	28.6
O=C(O)Cn1cc(CN2CCOCC2)c2ccccc21	17.0	-8.7	7.9	10.8	0.8	/
O=C(N/N=C/c1ccc([N+](=O)[O-])s1)c1cccc(Br)c1	26.4	30.4	52.5*	8.8	39.3	25.8
N#CC1(Nc2cccc(Br)c2)C(=O)Nc2ccccc21 (stereo not given)	14.5	38.7	41.9*	35.0	37.2	38.0*
O=C(Nc1cc([N+](=O)[O-])ccc1Cl)C(Sc1ccccc1)c1ccccc1 (stereo not given)	-9.9	18.2	11.9	13.6	-3.4	/
O=C(NC(=S)Nc1ccc(F)cc1)C1CCCCC1	26.7	14.6	22.9	6.1	41.8	/
CCOC(=O)c1ccc(NC(=O)c2nc[nH]c2C(=O)N(C)Cc2ccccc2)cc1	11.1	9.6	42.3*	/	32.8	27.8
CNS(=O)(=O)c1cccc(C(=O)Nc2cccc(Cl)c2)c1	5.3	-14.1	16.5	-5.6	3.0	/
Cc1ccc(S(=O)(=O)N2CCCCC2C(=O)Nc2ccc(N(C)C)cc2)cc1 (stereo not given)	16.0	0.5	4.1	/	22.4	/
CC(C)c1nc(N2CCN(C(=O)c3ccccc3)CC2)c(C#N)c2c1COC(C)(C)C2	0.5	22.8	-3.6	-0.3	-8.8	/
COc1ccc(-n2ncc3c(N4CCN(Cc5ccccc5)CC4)ncnc32)cc1	10.0	30.1	45.5*	1.0	25.8	25.5
Oc1ccccc1-c1nc(NCc2cccnc2)c2ccccc2n1	14.8	27.2	49.3*	0.2	45.6	57.0*
COc1ccc(/C=C/C(=O)c2ccccc2)cc1Cn1nnc2ccccc21	6.3	39.1	59.4*	13.6	46.5	44.7*
COc1cc(C(=O)OCc2cc(=O)oc3c(C)c(C)ccc23)ccc1OC(F)F	14.4	-4.8	-14.2	7.1	-2.0	/
CN(C)c1ccc(/C=N/n2c(COc3ccccc3)n[nH]c2=S)cc1	18.8	13.4	2.9	17.8	19.7	/
O=C1c2ccccc2NC(c2c(Cl)cccc2Cl)N1Cc1ccccc1 (stereo not given)	-24.6	27.1	40.0*	-4.0	43.3	26.4
SMILES	NLRP3 yeast inh	TIM10 inh	tim10-1 inh	NALP1 inh	tim23-1 inh	tim10-1 confirm
Cc1ccc(-c2cnc(C3CC3)o2)cc1S(=O)(=O)Nc1ccccc1	-1.7	14.8	41.2*	-24.8	39.4	3.9
N#Cc1ccccc1S(=O)(=O)N1CCN(S(=O)(=O)c2ccc(Br)c(C(=O)O)c2)CC1	14.7	-6.0	10.7	5.3	10.4	/
CN(C)c1cccc(C(=O)Nc2cccc(F)c2)c1	30.5	22.3	11.3	8.7	31.7	/
Cc1ccc(C(=O)Nc2ccc(S(=O)(=O)N3CCOCC3)cc2)cc1C	20.3	29.5	40.6*	17.3	34.7	14.7
COc1ccc(NC(=O)c2ccco2)c(NC(=O)c2ccc([N+](=O)[O-])cc2)c1	16.4	-8.2	3.3	13.6	-18.8	/
COc1ccc(C(CCNCc2ccccc2)c2ccc(F)cc2)cc1 (stereo not given)	29.7	9.1	45.5*	31.0	18.7	20.4
CC(C)(O)C#Cc1ccc(C(=O)N2CCN(c3ccc([N+](=O)[O-])cc3)CC2)cc1	4.8	26.9	46.1*	0.4	3.5	38.3*
CCOC(=O)c1c(NC(=O)CN2C(=O)NC(C)(c3ccc(OC(F)F)cc3)C2=O)sc(C)c1C (stereo not given)	20.8	18.4	42.7*	19.8	21.6	27.4
CCc1ccccc1N(CC)C(=O)C1CCN(c2ncnc3c2nc2n3CCCCC2)CC1	12.0	16.6	41.6*	9.6	33.1	10.2
CCCc1ccc2oc(C(=O)N(Cc3nccn3C)C(C)C)c(C)c2c1	23.3	18.6	42.7*	-8.9	29.3	-16.8
Cc1nc(N)sc1-c1csc(Nc2cccc(O)c2)n1	-3.5	-1.1	-0.8	-4.5	6.7	/
Cc1ccc(S(=O)(=O)N2CCCCCC2)cc1C(=O)NCc1ccccn1	10.2	14.3	-0.8	4.4	9.8	/
CCC(CC)CN1CCN=C1N(C)C	9.5	5.5	2.1	4.1	10.0	/
Cc1cc(C(=O)CSc2nnc(-c3cccs3)o2)c(C)n1-c1ccccc1	5.5	26.9	48.3*	32.8	27.9	34.2*
COc1cc(SC#N)ccc1N=Cc1c(C)[nH]n(-c2ccc(Cl)cc2)c1=O	24.6	33.5	41.6*	26.6	33.6	26.1
CCc1ccccc1NC(=O)NNC(=O)CCc1ccc(OC)cc1	-3.2	1.4	-4.3	5.8	7.5	/
CCOc1c(C)cc(S(=O)(=O)NCc2ccccn2)c(C)c1C	15.1	-7.0	2.7	-6.3	16.9	/
O=C(NCc1ccc2c(c1)OCO2)c1nc(S(=O)(=O)Cc2ccccc2)ncc1Cl	13.0	38.6	55.4*	2.0	43.1	25.8
Cc1nc(SCC(=O)N2CCN(c3ccccc3)CC2)c2oc3ccccc3c2n1	42.7	30.7	47.5*	11.0	40.2	42.6*
Cc1ccc2nc(SCc3ccc([N+](=O)[O-])cc3)nc(C)c2c1	18.7	-1.7	7.4	29.5	10.2	/
CC1=Nc2ccccc2/C1=C\c1nc(-c2ccc(F)cc2)oc1O	7.0	38.6	52.9*	5.6	24.2	28.9
CCCN1C/C(=C/c2ccc3c(c2)OCO3)C(=O)/C(=C/c2ccc3c(c2)OCO3)C1	18.2	34.5	36.3	35.4	44.5	/
N#C/C(=C\c1cccs1)C(=O)Nc1ccccn1	3.3	-15.3	-20.6	1.0	2.8	/
